PABP polyA inh: PABP-poly(A) binding inhibition; PABP-poly(A) RNA binding, fluorescence polarization; calls only at 35 µM; AID 2014; P11940; hit rate 1% among 290,000;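 note: calls also rest on retests at 20 µM and on dose response follow-up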
eIF4E-4G inh: inhibitors of eIF4E and eIF4G interaction in translation initiation | hit rate 0.37% among 220,000 | TR-FRET eIF4E-eIF4GI(517-606) binding, 2 h | inhibition, % at 21.7 µM | P63073+Q04637;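 active = inhibition above about 30%, limit read from the data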
MLLE-PAM2 inh: inhibitors of microRNA-mediated deadenylation, human PABP1 MLLE binding; hit rate 0.36% among 360,000; GST-MLLE / FITC-PAM2 fluorescence polarization; inhibition, % at 20 µM; P11940; AID 588489; in the data active = inhibition above about 35%, passing the limit was not always enough
eIF4H inh: inhibitors of RNA binding by human eIF4H | Q15056 | hit rate 0.94% among 290,000 | eIF4H fluorescence polarization binding assay | inhibition, % at 35 µM;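 note: calls also rest on retests at 20 µM and on dose response follow-up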
14-3-3 Bad PPI: disrupts binding of bovine 14-3-3 zeta to phospho-Bad peptide; P63103; TR-FRET 14-3-3zeta/Dy647-pBad peptide displacement, 1 h; inhibition, % at 21.7 µM; hit rate 0.71% among 220,000; AID 781;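 active = inhibition above about 70%, limit read from the data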
Large screens that a line does not name were inactive; [ ] = remark or other dose. Most compounds without a hit are left out; they make up all but 1.9% or so of the library. Unless noted, the rule behind the calls is not given here.

Cc1ccc(OC(=O)COc2ccccc2C)c(-n2nc3ccccc3n2)c1	MLLE-PAM2 inh 53
O=C(N/N=C/c1ccc([N+](=O)[O-])o1)c1ccc2c(c1)OCO2	PABP polyA inh active, eIF4H inh 79 (no result: eIF4E-4G inh, 14-3-3 Bad PPI)
Cc1noc(C)c1CSCC(=O)OCC(=O)Nc1ccc(OC(F)(F)F)cc1	none (no result: PABP polyA inh, eIF4E-4G inh, eIF4H inh, 14-3-3 Bad PPI)
COC(C[C@@H](O)CC(=O)COCc1ccccc1)OC	none
C=CCN1C(=O)/C(=C\c2ccc(Cl)cc2)N=C1SCC(=O)NC1CCCCC1	MLLE-PAM2 inh 40
Nc1cccc2cnccc12	eIF4H inh 88
NC(=O)COC(=O)CCCSc1nc2ccccc2s1	none
COc1ccc(OCCn2c(C)c(/C=N/n3cnnc3)c3ccccc32)cc1	none
Fc1ccc(NC(=S)N/N=C/c2ccc(F)c(F)c2)cc1	none
c1ccc(C[n+]2csc3ccccc32)cc1	MLLE-PAM2 inh 43
COc1ccc(-n2cccc2/C=C2/NC(=O)N(c3cccc(Cl)c3)C2=O)cc1	none
N#Cc1c(/N=C/c2ccco2)sc2c1CCC2	none
Cc1ccc(C(=O)O)cc1-c1ccc(/C=C2\SC(=O)N(CC(=O)Nc3ccccc3)C2=O)o1	none
Cc1ccc(Nc2nc(-c3sc(NC(=O)c4cccc(Cl)c4)nc3C)cs2)cc1	none (no result: MLLE-PAM2 inh)
COc1ccccc1NS(=O)(=O)c1cc(NC(=O)Nc2cccc(C)c2)ccc1N1CCCCC1	MLLE-PAM2 inh 38.1
COCc1ccc(CN2CCCCC2C(=O)Nc2ccc(Oc3ccccc3)nc2)o1 (centres undefined)	none (no result: eIF4E-4G inh, 14-3-3 Bad PPI)
O=c1c2c(-c3ccco3)csc2nc(SCc2cn3cccnc3n2)n1-c1ccccc1	PABP polyA inh active, eIF4H inh 89
CSc1nc2ccc3nc(NC(=O)c4ccc(Cl)s4)sc3c2s1	none
CCNC(=O)C1(C)CCCN(Cc2ccc3ccccc3c2Br)C1 (centres undefined)	none (no result: PABP polyA inh, eIF4E-4G inh, eIF4H inh, 14-3-3 Bad PPI)
O=C(N/N=C/c1ccccn1)c1cccc([N+](=O)[O-])c1	none
Cn1c(=O)c2[nH]c(CCCCCCCCc3nc4ccccc4[nH]3)nc2n(C)c1=O	none (no result: PABP polyA inh, eIF4E-4G inh, eIF4H inh, 14-3-3 Bad PPI)
CCCOc1ccc(N)cc1N	PABP polyA inh active, eIF4H inh 78.7, 14-3-3 Bad PPI 92.3[fluorescence artefact?]
CN1/C(=C\C(=O)CSc2nnc(NCc3ccccc3)s2)C(C)(C)c2ccccc21	PABP polyA inh active, eIF4H inh 69
CC(C)COC(=O)C(C#N)c1nc2ccccc2nc1N1CCN(Cc2ccccc2)CC1 (centres undefined)	PABP polyA inh active, eIF4H inh 44
Cc1ccc(Nc2ncnc3ccccc23)cc1	none
COc1cc(C(c2nnnn2C2CCCC2)N2CCN(C)CC2)cc(OC)c1OC (centres undefined)	14-3-3 Bad PPI 79.7
C=CCOc1ccc(C2OC34CCCCC3C(C#N)(C#N)C2(C#N)C(=N)O4)cc1 (centres undefined)	PABP polyA inh active, eIF4H inh 84
COC(=O)c1cc(C)nc2c1c(C)nn2-c1ccccc1	none (no result: PABP polyA inh, eIF4E-4G inh, eIF4H inh, 14-3-3 Bad PPI)
C[C@@H]1CN([C@H](C)CO)C(=O)CCCn2nncc2CO[C@@H]1CN(C)C(=O)Nc1cccc2ccccc12	none (no result: PABP polyA inh, eIF4E-4G inh, eIF4H inh, 14-3-3 Bad PPI)
O=C(NCc1ccco1)/C(=C\c1cccs1)NC(=O)c1cccs1	none
N#CCCn1cc(/C=N/NC(N)=S)c(-c2ccc(-c3ccccc3)cc2)n1	eIF4H inh 1.9
CC1CCN(C(=S)c2ccc([N+](=O)[O-])cc2)CC1	MLLE-PAM2 inh 43.7
COc1cc(/C=C/C(=O)Nc2nnc(CC(C)(C)C)s2)cc(OC)c1OC	MLLE-PAM2 inh 44
COc1cccc(NC(=S)N/N=C2/CCCCc3ccccc32)c1	MLLE-PAM2 inh 45.4
COCCCNC(=O)c1cccn2c(=O)c3cc4ccccc4cc3nc12	PABP polyA inh active
NC(Cc1ccc(Cl)cc1)c1csc(Nc2ccc(C(F)(F)F)cn2)n1 (centres undefined)	none (no result: PABP polyA inh, eIF4E-4G inh, eIF4H inh, 14-3-3 Bad PPI)
COc1ccccc1NC(=O)C(C)OC(=O)C1CCC(C(C)(C)C)CC1 (centres undefined)	none (no result: PABP polyA inh, eIF4E-4G inh, eIF4H inh, 14-3-3 Bad PPI)
S=C1N(c2ccccc2)CN(CCN2CCOCC2)CN1c1ccccc1	eIF4E-4G inh 38.9
Cc1noc(C)c1CSCC(=O)OCC(=O)Nc1sccc1C#N	PABP polyA inh active, eIF4H inh 58.4
COc1cccc(Nc2ncccc2C(=O)NCc2ccccc2)c1	PABP polyA inh active, eIF4H inh 84.8
CCc1ccc(-c2csc(NC(=O)C3=NN(c4ccccc4)C(=O)CC3)n2)cc1	eIF4H inh active
Cc1ccc(CNCC2CCCO2)s1 (centres undefined)	14-3-3 Bad PPI 90.2
O=C(Nc1ccn(CCCNCCCN2CCCC2=O)c(=O)n1)OCc1ccccc1	none (no result: PABP polyA inh, eIF4E-4G inh, eIF4H inh, 14-3-3 Bad PPI)
CC1(OC(=O)CCc2ccccc2)C(=O)C=C2C=C(c3ccc(C#N)cc3)N(C(CO)CO)C=C2C1=O (centres undefined)	none

Screens as filed in PubChem BioAssay.
